High-throughput results as filed in PubChem BioAssay.
Most compounds without a hit are left out; they make up all but 17% or so of the library.
ATXN2 expr inh: Primary qHTS for Inhibitors of ATXN expression; HEK-293 ATXN2-luciferase reporter, luminescence, 24 h; Potency, µM (doses to about 57 µM), for the others: at the top dose activity change, negative = inhibition, actives largely listed as inhibitors; actives 0.72% (n = 360,000); further: on the % scale 0 is the no-effect control and ±100 the full control effect; nearly all actives have a fitted effect of over 55% in size
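ATXN2-luciferase reporter cells (luciferase flanked by upstream and downstream ATXN2 gene portions) were treated 24 h at 37 °C with compounds at up to 57 uM. SteadyGlo luminescence gave expression; GF-AFC fluorescence gave viability.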
TDP1 cell noCPT: qHTS for Inhibitors of human tyrosyl-DNA phosphodiesterase 1 (TDP1): qHTS in cells in absence of CPT | actives 15% (n = 420,000) | DT40 Tdp1-/- hTDP1 cells, no CPT, ATP luminescence, 48 h | Potency, µM (series often up to 46.2 µM), for inactives: at the highest dose activity change, negative = growth inhibition, actives largely listed as inhibitors; further: on the % scale 0 is the no-effect control and ±100 the full control effect; nearly all actives have a fitted effect of over 55% in size
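Readout: luminescence from CellTiter-Glo after 30 min in the dark at RT. Cells: DT40 Tdp1-/- with stable hTDP1, 400/well. Exposure: compounds alone, ≥48 hr, 37 °C.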
TGFb inhibitor: qHTS for Inhibitors of TGF-b; HepG2 CAGA-GFP TGF-b/SMAD3 reporter, GFP fluorescence, 18 h; TGF-beta stimulated, 500 pg/mL final; Potency, µM (titrated, usually from 46.1 µM), inactives show at the top dose activity, negative = inhibition, actives largely listed as inhibitors; actives 1.2% (n = 410,000); AID 588855, 2011; further: on the % scale 0 is the no-effect control and ±100 the full control effect; nearly all actives have a fitted effect of over 65% in size
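Smad-responsive CAGA-GFP expression was quantified in HEPG2 cells exposed to compounds and 500 pg/mL final TGF-beta for 18 h at 37 degrees C; unstimulated wells defined full inhibition.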
HepG2 viability: qHTS for Inhibitors of TGF-b: Cytotox Counterscreen. HepG2 CAGA-GFP viability, ATP luminescence, 18 h. Potency, µM (series often up to 46.1 µM), inactives show at the highest dose activity change, negative = cytotoxicity, usual class: cytotoxic. actives 0.76% (n = 410,000)
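HepG2 CAGA-GFP cells (1000/well, DMEM with 1% FBS) received compound, then TGF-beta at 500 pg/mL final, and were incubated 18 hours at 37 degrees C. Viability was read by CellTiter-Glo luminescence. Media-only wells were set as complete cell-killing and DMSO as no toxicity.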
ATXN viability: Viability Counterscreen for Primary qHTS for Inhibitors of ATXN expression; S2 cells (HEK-293 line with an ATXN2-luciferase reporter) viability, CellTiter-Fluor protease fluorescence, 24 h; Potency, µM (highest dose often 56.7 µM), most hits filed as cytotoxic; actives 0.49% (n = 400,000); AID 651635, 2014; further: nearly all actives have a fitted effect of over 40% in size
DT40 TDP1 CPT: qHTS for Inhibitors of human tyrosyl-DNA phosphodiesterase 1 (TDP1): qHTS in cells in presence of CPT; chicken DT40 Tdp1-/-;hTDP1 cells + 20 nM CPT, ATP luminescence, 48 h; Potency, µM (top dose mostly 46.2 µM), inactives show top-dose activity change, negative = growth inhibition, most hits filed as inhibitors; actives 12% (n = 420,000); further: on the % scale 0 is the no-effect control and ±100 the full control effect; nearly all actives have a fitted effect of over 55% in size
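Chicken DT40 Tdp1-/- cells complemented with human TDP1, 400 cells/well, exposed to compounds plus 20 nM camptothecin for at least 48 h at 37 C; viability read as ATP content by CellTiter-Glo luminescence.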
* marks the source's active call; other numbers are inactive results; i = inactive; u = inconclusive; x = no result given; ! = not confirmed by another sample; [ ] = another dose, or the depositor's remark. The call rests on the fitted dose curve; in most records, active means well fitted curve in the direction sought with a large enough effect; inconclusive means small, poorly fitted or top-dose-only effect, or another doubt; inactive means no such curve, though single readings can be large; an effect the other way counts as inactive or inconclusive. Potency means the concentration at half of the fitted maximal effect.

SMILES	ATXN2 expr inh	TDP1 cell noCPT	TGFb inhibitor	HepG2 viability	ATXN viability	DT40 TDP1 CPT
C/C(=N/NC(N)=S)c1ccc(Br)s1	-33.6%	4.61µM*	u	-17.3%	u	8.2µM*
COc1ccc(CCNc2nc(-c3ccccn3)cs2)cc1OC	x	11.6µM*	-25.3%	-17.0%	u	16.4µM*
COCCCNc1ccn2nc(-c3ccc(OCCN4CCOCC4)cc3)cc2n1	7.9%	11.6µM*	9.1%	-10.6%	i	u
COc1ccc(C2NC(=S)N3C(c4ccc(OC)c(OC)c4)NC(=S)N23)cc1OC (stereo not given)	x	0.0094µM*	x	x	i	0.006µM*
Cc1ccc(/C=C/C(=O)O)cc1S(=O)(=O)N1CCc2ccccc21	2.0%	17.9%	18.2%	-5.7%	i	7.6%
Cc1cc(C(=O)N(NC(=O)C(C)C)c2ccccc2)cs1	10.4%	-11.4%	-1.9%	-10.3%	i	-14.1%
CCOc1ccc2nc(NC(=O)NC3CCCCC3)sc2c1	10.6%	20.6µM*	17.6%	4.0%	i	u
Cn1c(=O)c2c(-c3ccccc3Cl)n(Cc3ccc(Cl)cc3)cc2n(C)c1=O	x	6.51µM*	1.6%	-16.4%	x	8.2µM*
COc1ccc(OC)c2sc(NNC(=O)C3COc4ccccc4O3)nc12 (stereo not given)	-9.8%	u	-15.4%	-13.8%	i	14.6µM*
Nc1ccc2nc(-c3ccc(Cl)cc3)[nH]c2c1	u	4.61µM*	u	12.6µM*	x	2.91µM*
Cc1ccc(-n2ncc(Br)c(Br)c2=O)cc1	u	3.66µM*	3.16µM*	-109.9%	21.2µM*	4.11µM*
CN(C(=O)C1CCC(CNS(=O)(=O)c2cccc3cccnc23)CC1)C1CCCCC1 (stereo not given)	-15.9%	14.6µM*	-4.7%	-19.5%	u	u
COc1cccc(C(c2nnnn2C2CCCC2)N2CCN(C/C=C/c3ccccc3)CC2)c1OC (stereo not given)	u	u	u	-18.6%	x	u
CC(=O)Nc1cccc(NC(=O)c2ccc(COc3ccccc3)cc2)c1	31.5%	-6.8%	-2.5%	-1.1%	i	7.1%
CN1CCN(CCOCCOc2ccc(Br)cc2Cl)CC1	-4.9%	u	-18.1%	-24.2%	i	u
O=C1NC[C@@H](CCCCN2CCN(CCc3ccc(O)cc3)C(=O)C2=O)N(Cc2ccccc2)C1=O	50.9%	-3.8%	x	x	i	15.2%
Cn1c(=O)n(CC(=O)OCc2ccccc2)c(=O)c2c1nc1n2CCCN1C1CCCCC1	5.4%	23.1µM*	-11.0%	-20.0%	i	u
CCCOc1ccc(/C=C/C(=O)OCC(=O)N(C)c2c(N)n(Cc3ccccc3)c(=O)[nH]c2=O)cc1OCC	7.3%	16.4µM*	29.6%	0.6%	i	u
CCOC(=O)C(C)NC(=O)C(NC(=O)C1CCC(CC)CC1)C(C)C (stereo not given)	11.0%	u	-10.9%	1.6%	i	14.6µM*
N#Cc1c(NC(=S)NC(=O)C2CCCC2)sc2c1CCCCC2	6.5%	u	-24.2%	-4.2%	u	u
Cn1c(-c2ccccc2)cc2ccccc21	24.4%	-22.7%	-24.2%	-27.1%	i	-22.6%
Cc1ccc(CSc2nc3c(c(=O)[nH]2)C(c2cccc(F)c2F)CC(=O)N3)cc1 (stereo not given)	0.6%	u	-5.4%	-12.5%	i	14.6µM*
CCOC(=O)C(=O)C1=C(N2CCOCC2)/C(=C\c2ccc(F)cc2)CC1	16.1%	u	-5.7%	-25.7%	i	-28.3%
CCOc1ccc(C(=O)c2oc3ccccc3c2NC(=O)c2cc(=O)c3ccc(C)cc3o2)cc1	0.9%	-15.8%	-6.8%	-14.2%	i	-3.1%
COc1ccc(Cc2nnc(NCCO)[nH]c2=O)cc1	-0.7%	19.8%	11.2%	18.1%	i	-1.1%
SMILES	ATXN2 expr inh	TDP1 cell noCPT	TGFb inhibitor	HepG2 viability	ATXN viability	DT40 TDP1 CPT
O=C(C1CCC1)N1CCCc2cc(S(=O)(=O)N3CCN(c4ccccc4)CC3)ccc21	u	u	u	-11.9%	i	18.4µM*
C[C@@H]1CN([C@@H](C)CO)C(=O)c2cc(NS(C)(=O)=O)ccc2O[C@@H]1CN(C)Cc1ccc(C(F)(F)F)cc1	-15.4%	-28.8%	-9.3%	-12.8%	u	u
Cc1onc(-c2ccccc2)c1-c1nnc(CN2CCN(S(=O)(=O)c3ccccc3)CC2)o1	-12.3%	16.4µM*	-7.5%	-12.7%	i	14.6µM*
CC(NC(=O)C1CC1)C(c1cccs1)N1CCOCC1 (stereo not given)	-2.1%	5.2%	2.2%	-4.8%	i	-9.8%
Cc1nc2c(sc(=S)n2Cc2ccco2)c(=O)n1CC(=O)Nc1cc(F)ccc1F	x	u	-26.5%	-30.7%	u	11.6µM*
CCn1c2ccc(F)cc2c2nnc(SCCN3CCCCC3)nc21	-16.0%	16.4µM*!	u	-7.5%	i	u
CCc1cccc(CC)c1N1C(=O)C2=C(SCCCS2)C1=O	x	u	-22.1%	-59.7%	x	u
O=C(NC1CCCC1)C(c1cccnc1)N(C(=O)c1ccco1)c1cccc(F)c1 (stereo not given)	10.1%	10.9%	19.9%	4.5%	i	1.2%
COc1ccc(-c2coc3c(C)c4oc(=O)c(CC(=O)O)c(C)c4cc23)cc1	0.3%	-9.8%	1.7%	-54.6%	i	-5.1%
O=C(/C=C1\NC2(CCCC2)Cc2ccccc21)N1CCOCC1	-10.7%	11.6µM*	u	-31.0%	i	11.6µM*
CC(=O)Nc1ccc(NC(=O)c2nc(SCc3ccccc3F)ncc2Cl)cc1	x	-8.5%	0.2%	-47.9%	x	-22.4%
CCCN1CCC(=O)N([C@H](COc2ccccc2)c2ccccc2)CC1	10.5%	20.6µM*	u	-19.7%	i	u
Cc1noc(C)c1C(=O)N1CCC2(CCCN(C(c3ccccc3)c3ccccc3)C2)CC1	x	23.1µM*	x	x	x	u
O=C(Cn1cnc([N+](=O)[O-])n1)N/N=C/c1ccc2ccccc2c1	-16.6%[11.3 µM]	-10.7%	-1.0%	2.2%	i	0.3%
COc1ccc(CN2CCN(c3ncccn3)CC2)c(OC)c1	-16.2%	-11.8%	0.0%	-10.0%	i	-15.4%
CCc1ccc(S(=O)(=O)c2cn(CC)c3cc(N4CCOCC4)c(F)cc3c2=O)cc1	x	u	-1.5%	0.6%	x	14.6µM*
CCSC1=N/C(=C/c2ccsc2)C(=O)N1c1ccccc1	2.8%	u	u	-15.2%	i	5.1%
